Reference: PubChem BioAssay AID935 (National Center for Advancing Translational Sciences (NCATS), 2007)
Records with an inconclusive call do not appear. The source made the active and inactive calls. The call rests on the fitted dose curve.

Assay: Confirmation Concentration-Response Assay for Identification of Small Molecule Agonists of Stat Signaling Pathway
Conditions: SIE-bla cells, IL-6 STAT beta-lactamase reporter, 5 h
Source text: NIH Molecular Libraries Screening Centers Network [MLSCN] NIH Chemical Genomics Center [NCGC] MLSCN Grant: None NCGC Assay Overview: This assay is a retest of actives identified from the Stat signaling pathway assay (PubChem AID 446). The Stat assay is cell-based and measures Interleukin 6 (IL-6) mediated modulation of a beta-lactamase reporter gene controlled by a STAT inducible element (SIE-bla cells, Invitrogen). IL-6 is a cytokine that signals via the JAK/STAT pathway and is implicated in cancer and inflammation. SIE-bla cells are induced by IL-6 at 40 pM EC50 and inhibited by the pan JAK inhibitor, 2-(1,1-Dimethylethyl)-9-fluoro-3,6-dihydro-7H-benz[h]-imidaz[4,5-f]isoquinolin-7-one, at approximately 10 nM IC50. Plated cells were incubated overnight and on the following day, stimulated with 40 pM IL-6 for 5 hrs. The assay was stimulated with an EC50 of IL-6 to retest activators of STAT signaling.
NCGC Assay Protocol Summary: Cells were trypsinized, washed in assay medium (AM, OPTI MEM with 0.5% fetal bovine serum, 0.1 mM nonessential amino acids, 1 mM sodium pyruvate, 10mM HEPES pH 7.3, 100U/ml penicillin, and 100 ug/ml streptomycin) and suspended at […] in AM. Approximately 2500 cells in 5 uL/well was dispensed into 1536-well plates and the cells were incubated overnight at 37 C. 23 nL of compound were delivered by a pin tool and 1 uL of IL-6 (40 pM final concentration in AM) was added. After plates were incubated at 37 C for 5 hrs, 1uL of detector mix (LiveBLAzerTM, Invitrogen) was added, the plates incubated at room temperature for 2.5 hrs, and fluorescence intensity at 460 and 530 nm emissions was measured at 405 nm excitation by an Envision (Perkin Elmer).

Potency, active:
Cc1ccc(CNC(=O)c2cc3c(=O)n4ccccc4nc3n(CC3CCCO3)c2=N)cc1 (stereo unspecified) 10 µM
CN(C)c1ccc(-c2nn3c(-c4ccc(Cl)cc4)nnc3s2)cc1 3.16 µM
CCN(CC)CCC[C@H](C)Nc1c2ccc(Cl)cc2nc2ccc(OC)cc12 12.6 µM
CC1CCN(c2oc(-c3ccccc3Cl)nc2C#N)CC1 6.31 µM
Nc1ncnc2c1ncn2[C@@H]1O[C@H](COP(=O)(O)O)[C@@H](O)[C@@H]1O 25.1 µM
Cc1ccc(S(=O)(=O)N2CCN(c3nc(C(C)C)c4c(c3C#N)CC(C)(C)OC4)CC2)cc1 10 µM
Cc1cc(=O)oc2c(CN3CCCCC3)c(O)c(Cl)cc12 10 µM
COc1cccc2c1C(=O)c1c(O)c3c(c(O)c1C2=O)C[C@@](O)(C(=O)CO)C[C@@H]3O[C@H]1C[C@H](N)[C@H](O)[C@H](C)O1 3.98 µM
CCN(CC)CCN1C(=O)c2cccc3cc(N)cc(c23)C1=O 15.8 µM
CCNC(=O)c1cc2c(=O)n3cccc(C)c3nc2n(CCc2ccccc2)c1=N 12.6 µM
CCOC(=O)c1cc2c(=O)n3cccc(C)c3nc2n(C)c1=N 3.98 µM
